# How the values were obtained:
# Assay in all cases: DAPPL (digital affinity profiling via proximity ligation, sequencing); 10 mM Tris-HCl pH 7.5, 50 mM NaCl, 1 mM DTT, 4% glycerol, room temperature, 30 min; GST-TFs on glutathione beads, 16-mer random dsDNA library, 0.1% formaldehyde crosslink after washing; high values mean tight binding
# FLI1 = target: T1, FLI1 (Homo sapiens, UniProt Q01543 1-452); conditions: protein: recombinant; tags: N-terminal GST; dsDNA, one strand shown
# T1 sequence: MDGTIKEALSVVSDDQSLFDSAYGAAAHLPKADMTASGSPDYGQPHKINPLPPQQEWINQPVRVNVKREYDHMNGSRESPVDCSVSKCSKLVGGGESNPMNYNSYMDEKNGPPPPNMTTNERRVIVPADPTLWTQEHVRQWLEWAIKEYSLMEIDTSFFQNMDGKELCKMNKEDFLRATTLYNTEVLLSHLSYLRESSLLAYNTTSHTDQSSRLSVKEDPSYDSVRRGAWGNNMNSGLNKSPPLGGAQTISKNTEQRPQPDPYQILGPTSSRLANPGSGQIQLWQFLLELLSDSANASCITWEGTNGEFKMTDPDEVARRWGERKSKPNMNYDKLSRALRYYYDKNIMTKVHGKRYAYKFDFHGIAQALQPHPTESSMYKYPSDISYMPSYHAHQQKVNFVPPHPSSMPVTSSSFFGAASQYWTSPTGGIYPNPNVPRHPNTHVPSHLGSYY
# Procedure, shortened: (§1)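 Human transcription factors fused to GST were expressed in yeast, captured on glutathione beads, given DNA barcodes and pooled with a GST-only negative control. Pools were incubated with 200 nmole of a 16-mer random double-stranded DNA library in Tris/NaCl/DTT/glycerol buffer at room temperature for 30 min. They were then washed, crosslinked with 0.1% formaldehyde, proximity-ligated (BsaI/T4 ligase, 1 h, 37 °C), PCR-amplified and sequenced on an Illumina NextSeq500. Binding signal is each 6-mer's read frequency for a factor divided by its frequency for the GST control.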
# ELK1 = target: T2, ELK1 (Homo sapiens, UniProt P19419 1-428); conditions: protein: recombinant; tags: N-terminal GST; dsDNA, one strand shown
# T2 sequence: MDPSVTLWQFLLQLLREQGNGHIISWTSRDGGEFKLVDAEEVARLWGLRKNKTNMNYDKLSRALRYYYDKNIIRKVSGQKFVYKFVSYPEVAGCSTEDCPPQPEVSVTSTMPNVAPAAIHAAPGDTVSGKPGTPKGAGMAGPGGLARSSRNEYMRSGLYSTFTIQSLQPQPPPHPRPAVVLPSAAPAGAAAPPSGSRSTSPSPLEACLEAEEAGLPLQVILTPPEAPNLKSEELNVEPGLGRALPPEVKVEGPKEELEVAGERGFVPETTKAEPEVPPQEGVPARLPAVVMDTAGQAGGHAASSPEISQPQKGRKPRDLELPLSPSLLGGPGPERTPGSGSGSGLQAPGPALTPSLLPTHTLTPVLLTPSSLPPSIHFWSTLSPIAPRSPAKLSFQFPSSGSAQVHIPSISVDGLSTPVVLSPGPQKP
# Procedure, shortened: as §1
# GABPA = target: T3, GABPA (Homo sapiens, UniProt Q06546 1-454); conditions: protein: recombinant; tags: N-terminal GST; dsDNA, one strand shown
# T3 sequence: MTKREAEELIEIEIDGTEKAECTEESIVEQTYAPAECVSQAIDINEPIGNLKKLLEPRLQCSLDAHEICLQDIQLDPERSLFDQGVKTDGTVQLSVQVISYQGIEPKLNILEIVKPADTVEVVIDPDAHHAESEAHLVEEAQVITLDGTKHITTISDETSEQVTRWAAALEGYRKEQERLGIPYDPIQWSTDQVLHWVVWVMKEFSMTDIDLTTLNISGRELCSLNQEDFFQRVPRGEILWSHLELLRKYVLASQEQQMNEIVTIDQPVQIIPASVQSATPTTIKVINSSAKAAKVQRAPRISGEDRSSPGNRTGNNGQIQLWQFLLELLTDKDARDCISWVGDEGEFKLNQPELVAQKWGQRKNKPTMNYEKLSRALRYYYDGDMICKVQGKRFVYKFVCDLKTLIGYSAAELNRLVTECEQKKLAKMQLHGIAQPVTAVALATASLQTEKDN
# Procedure, shortened: as §1
# ERG = target: T4, ERG (Homo sapiens, UniProt P11308 1-479); conditions: protein: recombinant; tags: N-terminal GST; dsDNA, one strand shown
# T4 sequence: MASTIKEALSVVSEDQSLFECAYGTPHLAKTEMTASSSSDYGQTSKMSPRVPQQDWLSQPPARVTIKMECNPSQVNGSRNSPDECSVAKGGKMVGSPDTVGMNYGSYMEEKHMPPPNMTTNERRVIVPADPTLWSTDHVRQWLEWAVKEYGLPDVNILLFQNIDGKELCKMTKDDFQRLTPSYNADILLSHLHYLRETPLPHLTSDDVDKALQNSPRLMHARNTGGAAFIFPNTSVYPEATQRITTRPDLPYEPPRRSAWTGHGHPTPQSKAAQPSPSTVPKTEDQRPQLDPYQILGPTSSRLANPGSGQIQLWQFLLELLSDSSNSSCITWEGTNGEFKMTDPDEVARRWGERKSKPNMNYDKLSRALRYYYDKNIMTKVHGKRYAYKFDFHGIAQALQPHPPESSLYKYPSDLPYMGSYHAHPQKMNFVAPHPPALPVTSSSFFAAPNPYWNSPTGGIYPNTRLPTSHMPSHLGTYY
# Procedure, shortened: as §1
# ELF1 = ELF1 (Homo sapiens, UniProt P32519 1-619); conditions: protein: recombinant; tags: N-terminal GST; dsDNA, one strand shown
# Procedure, shortened: as §1
# EHF = target: T5, EHF (Homo sapiens, UniProt Q9NZC4 1-300); conditions: protein: recombinant; tags: N-terminal GST; dsDNA, one strand shown
# T5 sequence: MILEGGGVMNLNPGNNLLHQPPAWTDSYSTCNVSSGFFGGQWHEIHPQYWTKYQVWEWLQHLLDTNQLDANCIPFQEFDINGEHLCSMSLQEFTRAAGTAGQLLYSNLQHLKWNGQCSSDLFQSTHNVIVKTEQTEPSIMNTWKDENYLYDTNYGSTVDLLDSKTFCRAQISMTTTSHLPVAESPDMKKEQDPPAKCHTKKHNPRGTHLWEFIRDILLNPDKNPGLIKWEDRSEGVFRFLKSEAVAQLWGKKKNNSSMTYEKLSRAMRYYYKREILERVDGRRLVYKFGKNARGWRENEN
# Procedure, shortened: as §1
# SPI1 = SPI1 (Homo sapiens, UniProt P17947 1-270); conditions: protein: recombinant; tags: N-terminal GST; dsDNA, one strand shown
# Procedure, shortened: as §1
# SPIB = SPIB (Homo sapiens, UniProt Q01892 1-262); conditions: protein: recombinant; tags: N-terminal GST; dsDNA, one strand shown
# Procedure, shortened: as §1
# ELK3 = target: T6, ELK3 (Homo sapiens, UniProt P41970 1-407); conditions: protein: recombinant; tags: N-terminal GST; dsDNA, one strand shown
# T6 sequence: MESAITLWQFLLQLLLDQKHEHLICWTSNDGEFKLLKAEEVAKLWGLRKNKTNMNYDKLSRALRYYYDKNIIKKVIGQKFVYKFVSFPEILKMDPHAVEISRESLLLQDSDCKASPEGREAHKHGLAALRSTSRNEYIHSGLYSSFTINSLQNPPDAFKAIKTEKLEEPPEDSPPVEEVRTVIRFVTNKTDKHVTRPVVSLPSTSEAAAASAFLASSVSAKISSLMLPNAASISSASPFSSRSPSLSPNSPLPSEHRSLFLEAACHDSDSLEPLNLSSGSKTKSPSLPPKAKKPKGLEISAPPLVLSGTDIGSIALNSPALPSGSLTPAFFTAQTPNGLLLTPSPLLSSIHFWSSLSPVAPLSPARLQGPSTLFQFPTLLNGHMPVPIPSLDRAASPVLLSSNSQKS
# Procedure, shortened: as §1
# FEV = target: T7, FEV (Homo sapiens, UniProt Q99581 1-238); conditions: protein: recombinant; tags: N-terminal GST; dsDNA, one strand shown
# T7 sequence: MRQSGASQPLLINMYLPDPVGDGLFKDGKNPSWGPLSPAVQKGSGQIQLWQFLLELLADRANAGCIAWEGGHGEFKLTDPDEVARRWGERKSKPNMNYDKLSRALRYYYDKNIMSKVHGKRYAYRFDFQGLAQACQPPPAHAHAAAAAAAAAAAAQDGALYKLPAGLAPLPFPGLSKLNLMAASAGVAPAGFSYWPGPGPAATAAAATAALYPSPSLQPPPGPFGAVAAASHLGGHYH
# Procedure, shortened: as §1
# ETV5 = ETV5 (Homo sapiens, UniProt P41161 1-510); conditions: protein: recombinant; tags: N-terminal GST; dsDNA, one strand shown
# Procedure, shortened: as §1
# HSF1 = HSF1 (Homo sapiens, UniProt Q00613 1-529); conditions: protein: recombinant; tags: N-terminal GST; chain copies: 3; dsDNA, one strand shown
# Procedure, shortened: as §1
# SPIC = target: T8, SPIC (Homo sapiens, UniProt Q8N5J4 1-248); conditions: protein: recombinant; tags: N-terminal GST; dsDNA, one strand shown
# T8 sequence: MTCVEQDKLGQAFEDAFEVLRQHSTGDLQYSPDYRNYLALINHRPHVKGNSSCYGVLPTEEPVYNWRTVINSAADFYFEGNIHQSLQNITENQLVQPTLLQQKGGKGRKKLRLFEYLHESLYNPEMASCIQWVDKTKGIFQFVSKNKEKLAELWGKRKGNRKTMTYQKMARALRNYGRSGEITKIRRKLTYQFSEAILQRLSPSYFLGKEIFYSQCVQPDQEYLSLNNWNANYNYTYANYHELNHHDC
# Procedure, shortened: as §1
# ELF4 = ELF4 (Homo sapiens, UniProt Q99607 1-663); conditions: protein: recombinant; tags: N-terminal GST; dsDNA, one strand shown
# Procedure, shortened: as §1
# ELK4 = target: T9, ELK4 (Homo sapiens, UniProt P28324-2 1-405); conditions: protein: recombinant; tags: N-terminal GST; dsDNA, one strand shown
# T9 sequence: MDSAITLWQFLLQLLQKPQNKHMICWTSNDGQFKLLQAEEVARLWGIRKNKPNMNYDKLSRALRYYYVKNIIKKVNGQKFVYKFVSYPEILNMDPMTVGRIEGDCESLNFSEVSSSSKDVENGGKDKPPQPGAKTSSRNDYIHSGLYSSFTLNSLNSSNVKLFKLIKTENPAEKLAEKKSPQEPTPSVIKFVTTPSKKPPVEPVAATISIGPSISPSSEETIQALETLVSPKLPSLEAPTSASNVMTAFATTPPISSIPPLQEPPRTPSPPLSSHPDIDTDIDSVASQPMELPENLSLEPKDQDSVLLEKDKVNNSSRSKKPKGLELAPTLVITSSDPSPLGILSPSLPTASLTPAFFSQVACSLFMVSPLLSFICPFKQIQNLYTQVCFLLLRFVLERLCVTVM
# Procedure, shortened: as §1
# ETV2 = target: T10, ETV2 (Homo sapiens, UniProt O00321 1-342); conditions: protein: recombinant; tags: N-terminal GST; dsDNA, one strand shown
# T10 sequence: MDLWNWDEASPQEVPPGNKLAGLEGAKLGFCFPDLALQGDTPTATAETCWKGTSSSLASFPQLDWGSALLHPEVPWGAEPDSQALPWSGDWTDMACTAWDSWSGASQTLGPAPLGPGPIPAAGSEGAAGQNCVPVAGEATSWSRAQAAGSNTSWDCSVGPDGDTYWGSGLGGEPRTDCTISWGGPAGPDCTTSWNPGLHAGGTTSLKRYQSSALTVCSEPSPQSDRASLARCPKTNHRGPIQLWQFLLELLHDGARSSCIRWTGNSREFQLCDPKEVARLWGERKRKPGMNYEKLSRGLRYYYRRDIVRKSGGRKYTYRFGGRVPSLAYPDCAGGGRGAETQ
# Procedure, shortened: as §1
# ELF3 = target: T11, ELF3 (Homo sapiens, UniProt P78545 1-371); conditions: protein: recombinant; tags: N-terminal GST; dsDNA, one strand shown
# T11 sequence: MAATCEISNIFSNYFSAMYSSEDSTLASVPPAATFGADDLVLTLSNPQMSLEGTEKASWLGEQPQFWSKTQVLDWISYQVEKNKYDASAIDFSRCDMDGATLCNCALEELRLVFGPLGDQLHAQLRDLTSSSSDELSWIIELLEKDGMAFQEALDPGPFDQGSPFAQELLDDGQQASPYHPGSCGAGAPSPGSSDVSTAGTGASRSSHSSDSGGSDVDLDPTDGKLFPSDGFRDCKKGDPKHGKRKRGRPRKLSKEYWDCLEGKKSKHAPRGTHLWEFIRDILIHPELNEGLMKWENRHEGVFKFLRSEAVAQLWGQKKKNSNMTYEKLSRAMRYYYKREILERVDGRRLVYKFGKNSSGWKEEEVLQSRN
# Procedure, shortened: as §1
# CRX = CRX (Homo sapiens, UniProt O43186 1-299); conditions: protein: recombinant; tags: N-terminal GST; dsDNA, one strand shown
# Procedure, shortened: as §1
# ETV1 = ETV1 (Homo sapiens, UniProt P50549 1-477); conditions: protein: recombinant; tags: N-terminal GST; dsDNA, one strand shown
# Procedure, shortened: as §1
# Sequence of CRX (O43186 whole entry): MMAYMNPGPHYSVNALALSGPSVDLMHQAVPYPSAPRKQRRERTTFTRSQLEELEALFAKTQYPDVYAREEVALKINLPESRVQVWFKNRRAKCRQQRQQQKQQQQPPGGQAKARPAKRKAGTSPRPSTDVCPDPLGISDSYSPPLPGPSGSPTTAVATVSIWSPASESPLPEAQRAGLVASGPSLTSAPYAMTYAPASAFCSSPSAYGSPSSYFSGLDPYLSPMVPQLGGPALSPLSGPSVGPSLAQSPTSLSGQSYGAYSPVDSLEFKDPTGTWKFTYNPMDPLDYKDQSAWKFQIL
# Sequence of ELF4 (Q99607 whole entry): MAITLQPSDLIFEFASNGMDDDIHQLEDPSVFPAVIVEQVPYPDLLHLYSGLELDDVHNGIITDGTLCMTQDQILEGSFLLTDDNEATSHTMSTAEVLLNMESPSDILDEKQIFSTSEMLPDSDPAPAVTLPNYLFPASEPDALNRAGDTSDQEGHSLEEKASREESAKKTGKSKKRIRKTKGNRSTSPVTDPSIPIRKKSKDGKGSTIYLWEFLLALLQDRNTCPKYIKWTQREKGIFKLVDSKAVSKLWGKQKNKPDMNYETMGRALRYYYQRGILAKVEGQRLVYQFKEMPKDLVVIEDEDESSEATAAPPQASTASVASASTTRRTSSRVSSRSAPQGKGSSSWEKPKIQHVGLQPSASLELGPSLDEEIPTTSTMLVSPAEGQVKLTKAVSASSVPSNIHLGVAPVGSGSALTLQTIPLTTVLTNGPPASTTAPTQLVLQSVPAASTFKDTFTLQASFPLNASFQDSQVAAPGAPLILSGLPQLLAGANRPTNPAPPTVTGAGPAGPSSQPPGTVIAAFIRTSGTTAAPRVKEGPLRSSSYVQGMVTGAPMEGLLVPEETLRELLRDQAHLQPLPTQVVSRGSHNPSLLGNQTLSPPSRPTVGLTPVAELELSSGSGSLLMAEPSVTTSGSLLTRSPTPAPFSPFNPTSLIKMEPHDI
# Sequence of ELF1 (P32519 whole entry): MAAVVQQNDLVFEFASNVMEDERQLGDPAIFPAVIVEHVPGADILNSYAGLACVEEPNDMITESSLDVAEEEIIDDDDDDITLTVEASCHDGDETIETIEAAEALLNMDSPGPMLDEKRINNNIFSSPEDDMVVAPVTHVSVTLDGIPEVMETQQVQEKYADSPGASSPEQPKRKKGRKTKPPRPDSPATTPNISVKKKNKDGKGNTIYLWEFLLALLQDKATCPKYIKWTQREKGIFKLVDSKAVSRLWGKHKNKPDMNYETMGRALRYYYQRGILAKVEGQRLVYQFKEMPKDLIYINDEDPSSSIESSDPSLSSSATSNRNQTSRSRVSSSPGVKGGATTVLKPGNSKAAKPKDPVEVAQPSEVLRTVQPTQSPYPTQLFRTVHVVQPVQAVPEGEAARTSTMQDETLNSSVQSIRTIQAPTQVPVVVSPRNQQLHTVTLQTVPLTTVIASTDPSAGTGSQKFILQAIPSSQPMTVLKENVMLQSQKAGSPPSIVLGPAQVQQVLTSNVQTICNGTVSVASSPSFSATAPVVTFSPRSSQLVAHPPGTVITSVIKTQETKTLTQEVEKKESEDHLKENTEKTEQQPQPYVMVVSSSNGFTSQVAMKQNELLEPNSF
# Sequence of HSF1 (Q00613 whole entry): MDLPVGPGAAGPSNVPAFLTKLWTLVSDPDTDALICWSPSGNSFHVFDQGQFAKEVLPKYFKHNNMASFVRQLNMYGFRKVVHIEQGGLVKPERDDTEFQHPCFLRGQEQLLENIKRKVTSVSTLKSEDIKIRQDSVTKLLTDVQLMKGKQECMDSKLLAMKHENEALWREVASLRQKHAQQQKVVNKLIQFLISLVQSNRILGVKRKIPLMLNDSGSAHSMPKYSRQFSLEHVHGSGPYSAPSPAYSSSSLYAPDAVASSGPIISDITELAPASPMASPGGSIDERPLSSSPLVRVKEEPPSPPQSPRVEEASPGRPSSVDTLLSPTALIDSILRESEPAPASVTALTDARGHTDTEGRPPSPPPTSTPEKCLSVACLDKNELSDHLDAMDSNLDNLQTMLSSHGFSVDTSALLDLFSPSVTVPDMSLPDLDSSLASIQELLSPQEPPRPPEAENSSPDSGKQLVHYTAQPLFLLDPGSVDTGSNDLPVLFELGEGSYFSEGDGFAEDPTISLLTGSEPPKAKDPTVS
# Sequence of SPIB (Q01892 whole entry): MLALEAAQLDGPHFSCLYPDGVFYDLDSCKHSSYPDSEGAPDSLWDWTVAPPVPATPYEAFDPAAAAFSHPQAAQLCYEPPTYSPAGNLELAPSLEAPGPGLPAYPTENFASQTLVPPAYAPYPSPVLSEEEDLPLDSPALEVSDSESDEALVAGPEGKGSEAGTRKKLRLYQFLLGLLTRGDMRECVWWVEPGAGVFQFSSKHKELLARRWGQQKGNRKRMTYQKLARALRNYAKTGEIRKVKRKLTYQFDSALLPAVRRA
# Sequence of ETV1 (P50549 whole entry): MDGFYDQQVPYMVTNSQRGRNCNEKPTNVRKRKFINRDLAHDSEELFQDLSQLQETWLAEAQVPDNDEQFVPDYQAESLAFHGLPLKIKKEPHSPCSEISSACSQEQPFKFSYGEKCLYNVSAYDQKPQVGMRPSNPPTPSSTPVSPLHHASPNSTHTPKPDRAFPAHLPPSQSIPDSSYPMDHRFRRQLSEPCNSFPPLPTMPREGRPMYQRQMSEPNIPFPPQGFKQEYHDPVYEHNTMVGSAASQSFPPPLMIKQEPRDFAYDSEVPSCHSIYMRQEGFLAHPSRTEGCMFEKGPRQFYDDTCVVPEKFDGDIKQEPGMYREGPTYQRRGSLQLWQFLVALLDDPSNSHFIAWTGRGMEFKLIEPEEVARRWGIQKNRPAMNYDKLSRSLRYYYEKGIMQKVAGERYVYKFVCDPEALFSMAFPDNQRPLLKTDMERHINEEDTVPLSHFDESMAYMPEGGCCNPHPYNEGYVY
# Sequence of ETV5 (P41161 whole entry): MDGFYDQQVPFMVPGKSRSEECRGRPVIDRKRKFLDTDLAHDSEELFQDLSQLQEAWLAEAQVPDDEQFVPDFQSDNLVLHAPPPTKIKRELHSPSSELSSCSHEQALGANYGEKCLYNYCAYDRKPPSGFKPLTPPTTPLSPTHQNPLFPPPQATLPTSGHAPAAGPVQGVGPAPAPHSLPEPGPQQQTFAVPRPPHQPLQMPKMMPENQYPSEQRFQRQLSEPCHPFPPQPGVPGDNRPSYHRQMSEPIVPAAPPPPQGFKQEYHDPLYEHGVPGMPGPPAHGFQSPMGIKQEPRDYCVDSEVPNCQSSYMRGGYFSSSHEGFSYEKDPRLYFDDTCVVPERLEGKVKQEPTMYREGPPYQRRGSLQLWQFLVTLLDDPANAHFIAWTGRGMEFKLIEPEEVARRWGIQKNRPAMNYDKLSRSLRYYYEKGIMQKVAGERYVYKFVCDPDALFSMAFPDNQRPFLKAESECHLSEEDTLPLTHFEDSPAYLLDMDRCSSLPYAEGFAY
sequence,measurement,setting,value
AAGTAC,binding signal,FLI1,"1.52 fold enrichment (6-mer frequency, TF over GST control)"
same,binding signal,ELK1,"1.74 fold enrichment (6-mer frequency, TF over GST control)"
same,binding signal,GABPA,"1.44 fold enrichment (6-mer frequency, TF over GST control)"
same,binding signal,ERG,"1.53 fold enrichment (6-mer frequency, TF over GST control)"
same,binding signal,ELF1,"1.49 fold enrichment (6-mer frequency, TF over GST control)"
same,binding signal,EHF,"1.59 fold enrichment (6-mer frequency, TF over GST control)"
same,binding signal,SPI1,"1.62 fold enrichment (6-mer frequency, TF over GST control)"
same,binding signal,SPIB,"1.57 fold enrichment (6-mer frequency, TF over GST control)"
same,binding signal,ELK3,"1.73 fold enrichment (6-mer frequency, TF over GST control)"
same,binding signal,FEV,"1.52 fold enrichment (6-mer frequency, TF over GST control)"
same,binding signal,ETV5,"1.59 fold enrichment (6-mer frequency, TF over GST control)"
same,binding signal,HSF1,"1.29 fold enrichment (6-mer frequency, TF over GST control)"
same,binding signal,SPIC,"1.58 fold enrichment (6-mer frequency, TF over GST control)"
same,binding signal,ELF4,"1.5 fold enrichment (6-mer frequency, TF over GST control)"
same,binding signal,ELK4,"1.32 fold enrichment (6-mer frequency, TF over GST control)"
same,binding signal,ETV2,"1.41 fold enrichment (6-mer frequency, TF over GST control)"
same,binding signal,ELF3,"1.68 fold enrichment (6-mer frequency, TF over GST control)"
same,binding signal,CRX,"1.34 fold enrichment (6-mer frequency, TF over GST control)"
same,binding signal,ETV1,"1.49 fold enrichment (6-mer frequency, TF over GST control)"

# From publication PMC7862700, “An all-to-all approach to the identification of sequence-specific readers for epigenetic DNA modifications on cytosine”
